SMILES strings stand for the structures. Values joined by “and” are separate entries in the source; they are usually repeats but may differ in a detail not shown here. Identical values can stand only once. Unmarked numbers belong to inactive results. Active and inactive are the calls of the source. The rule behind the calls is not given here.

IC50 data for 13 compounds are collected here from PubChem BioAssay AID623972 (The Scripps Research Institute Molecular Screening Center, 2012).

A short description of the assay: DNA binding via ethidium displacement, late-stage follow-up, artefact control for HCV NS3 helicase inhibitor project, biochemical, fluorescence, ethidium bromide (AID 623972).
The IC50 is the midpoint of a concentration-inhibition curve. Turning to `Cc1ccc2nc(-c3ccc(N)cc3)sc2c1S(=O)(=O)O`, the IC50 was greater than 100 µM.

`Cc1ccc2nc(-c3ccc4nc(-c5ccc6nc(-c7ccc(N)cc7)sc6c5)sc4c3)sc2c1S(=O)(=O)O`: the IC50 was 55 µM (active).

On to `Cc1cc2sc(-c3ccc(N)cc3)nc2cc1S(=O)(=O)O`, for which the IC50 was greater than 100 µM.

In the case of `Cc1cc(C(O)(c2ccc(Nc3ccccc3)cc2)c2ccc(Nc3ccc(S(=O)(=O)O)cc3)cc2)ccc1N` (stereo not drawn), the IC50 is 4 µM (active).

As to `Cc1ccc2nc(-c3ccc4nc(-c5ccc6nc(-c7ccc(N)cc7)sc6c5)sc4c3)sc2c1S(=O)(=O)O` (tested in a mixture with another compound), the concentration for half-maximal inhibition (IC50) was 73 µM (active).

Regarding `Cc1cc2sc(-c3ccc4nc(-c5ccc(N)cc5)sc4c3)nc2cc1S(=O)(=O)O`, the IC50 was greater than 100 µM.

On to `CN1CCN(Cc2cc(CN3CCN(C)CC3)c(O)c(=O)c(CN3CCN(C)CC3)c2)CC1`, for which the IC50 was 31 µM (active).

For `CCOc1ccc2c(NNC(=O)c3cnccn3)c3c(nc2c1)CCCC3`, the IC50 was greater than 100 µM.

`CCN(CC)c1ccc(-c2nc3ccc(C)c(S(=O)(=O)O)c3s2)cc1`: the IC50 is greater than 100 µM.

In the case of `CCN(CC)c1ccc(-c2nc3ccc(-c4nc5ccc(C)c(S(=O)(=O)O)c5s4)cc3s2)cc1`, the IC50 was greater than 100 µM.

For `Cc1ccc2nc(-c3ccc4nc(-c5ccc(N)cc5)sc4c3)sc2c1S(=O)(=O)O`, the IC50 is greater than 100 µM.

In the case of `Cc1ccc2nc(-c3ccc4nc(-c5ccc6nc(-c7ccc8nc(-c9ccc(N)cc9)sc8c7)sc6c5)sc4c3)sc2c1S(=O)(=O)O`, the IC50 is 15 µM (active) and 76 µM (active).

`COc1cccc2c(=O)c3cc(Cl)cc(C(=O)Nc4cc(Cl)ccn4)c3[nH]c12`: the IC50 was greater than 100 µM.
